Measured values reported in the supplement of paper PMC10338343.
± gives the standard deviation. In all, about 3,000 sequences were measured (“pre-steady-state target cleavage rate”: median about 0.0079, highest 2% from about 0.2 on). The sample as a whole holds a higher share of the highest values than the screen did.

Tested on: MILI (PIWIL2) piRISC loaded with piRNA #2 (26 nt)
Experiment: pre-steady-state target cleavage rate (min^-1); MIWI and MILI are mouse PIWI proteins and EfPiwi is from a freshwater sponge; tags in brackets are library labels; higher = faster piRNA-guided slicing of the target
Conditions: guide: piRNA #2 5'p-UUAGGUAACCCAGUAGAUCCAGAGGA; auxiliary factor: 500 nM mouse GTSF1
Description: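 Cleave-'n-Seq: a library of target RNAs (target site embedded in constant flanks, ACAGCATTCCGCGTTAGTGATATCCG... 5' flank; DNA-blocked outside the site) at 0.1 nM was incubated with 1 nM active mouse MILI or MIWI piRISC (synthetic 5'-monophosphorylated piRNA guide) with or without 500 nM mouse GTSF1 at 33 °C for 1 min to 16 h. Uncleaved targets were sequenced and normalised to non-target controls, and the pooled three trials were fitted to a burst-and-steady-state model to give the pre-steady-state cleavage rate (min^-1; k3 is constrained to at most 1e-4). Sequence is the target site only; target names encode pairing extent (gX:gY) and contiguous / 1-mismatch / 2-mismatch / bulge geometry. Fits with R² ≤ 0 are excluded.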

| Sequence | pre-steady-state target cleavage rate |
| --- | --- |
| CUUAACCUCUGGAUCUACUGGGUUUCGUAA | 0.128 ± 0.044 |
| CUUAAGGAGACCUAGUACGGGUUACCUAA | < 0.0001 |
| CUUAAGGACUCGAUCUACUGGGUUACCUAA | 0.0128 ± 0.0065 |
| CUUAUCCUCUGGAUGUACUGCGUUACCUAA | 0.0106 ± 0.0045 |
| CUUAUCCUCUGCAUCUACUGGGUUUCCUAA | 0.165 ± 0.071 |
| CUUAUCCUCUGCAUCUACUGGGUUAGCUAA | 0.145 ± 0.054 |
| CUUAAGGUCUGGAUCUACUGGGUUACCUUAA | 0.0607 ± 0.015 |
| CUUAAGCUCUGGUUCUACUGGGUUACCUUA | 0.126 ± 0.036 |
| CUUAAGCUCUGGAUCAACUGGGUUACCUUA | 0.0336 ± 0.011 |
| CUUAUCCUCUGGAACUACUGGGUUAGCUAA | 0.0654 ± 0.021 |
| CUUAACCUCUGCAUCUACUGGGUUACCUUA | 0.178 ± 0.048 |
| CUUAUCCUCUGGAUCUUCUGGGUUUCCUAA | 0.258 ± 0.088 |
| CUUAACCUCUGGAUCUCUGGGUUACCUAA | 0.00889 ± 0.0054 |
| CUUAACCUCUGGAUCUGCUGGGUUACCUAA | 0.097 ± 0.028 |
| CUUAAGCUCAGGAUCUACUGGGUUUCCUAA | 0.0265 ± 0.01 |
| CUUAUCCUCUAGGAUCUACUGGGUUACCUAA | 0.049 ± 0.012 |
| CUUAUCCUCUGGAUCUACUGGGCUUACCUAA | 0.0139 ± 0.005 |
| CUUAUCCUCUGCAUCUACUGGGUUACCUUA | 0.466 ± 0.13 |
| CUUAAGCUCAGGAUCAACUGGGUUACCUAA | 0.0432 ± 0.014 |
| CUUAAGGUCUGGAUCUACAGGGUUAGCUAA | 0.0446 ± 0.012 |
| CUUAAGCUCUGGAUCUACUGGGUGUACCUAA | 0.0345 ± 0.0091 |
| CUUAUCCUCACCAUCUACUGGGUUACCUAA | 0.127 ± 0.051 |
| CUUAUCCUCUGGAACUACUGGGUUACCUUA | 0.266 ± 0.073 |
| CUUAUACCUCUGGAUCUACUGGGUUACCUAA | 0.251 ± 0.058 |

| Sequence | pre-steady-state target cleavage rate |
| --- | --- |
| CUUAAGCUCUGGUUCUACUGGGUUACCAAA | 0.199 ± 0.063 |
| CUUAAGGUCUGGAUCUACUGGGUUACCUGAA | 0.0831 ± 0.035 |
| CUUAACCUCUGCAUCUACUGGGUUACGUAA | 0.155 ± 0.069 |
| CUUAUCCUCUGGAUCUACUGGGUUUGCUAA | 0.216 ± 0.041 |
| CUUAUCCUCUGGAUCAACUGGGUUUCCUAA | 0.199 ± 0.072 |
| CUUAUCCUCUGGAUCUACUGGGUUAUCCUAA | 0.204 ± 0.046 |
| CUUAAGGAGAGGAUCUACAGGGUUACCUUA | 0.0102 ± 0.0051 |
| CUUAAGGUCUGGAACUUCUGGGUUACCUAA | 0.0253 ± 0.015 |
| CUUAUCCUCUGGACUCUACUGGGUUACCUAA | 0.0887 ± 0.019 |
| CUUAACCUCUGCAUCUACUGGGUUACCAAA | 0.173 ± 0.055 |
| CUUAACAUCUGGAUCUACUGGGUUACCUAA | 0.114 ± 0.019 |
| CUUAUCCUCUGCAUCUACUGGGUUACCAAA | 0.408 ± 0.12 |
| CUUAACCUCUGGAUCUACUGGGUUUACCUAA | 0.0817 ± 0.019 |
| CUUAACCUCUGGAUCUACUGGGUUAGCUAA | 0.112 ± 0.022 |
| CUUAACCACUGGUUCUACUGGGUUACCUAA | 0.112 ± 0.019 |
| CUUAAGGAGUGGAUCUACUGGGUCUACCUAA | 0.00823 ± 0.0039 |
| CUUAAGCUCUGGAUCUACAGGGUUACGUAA | 0.0394 ± 0.01 |
| CUUAUCCUCUGAUCUACUGGGUUACCUAA | 0.123 ± 0.029 |
| CUUAACCUCUGGAACUACUGGGUAACCUAA | 0.06 ± 0.024 |
| CUUAACCUCUGGAACUACUGGGUUACCUAA | 0.133 ± 0.03 |
| CUUAACCACUGGAUCAACUGGGUUACCUAA | 0.0515 ± 0.014 |
| CUUAAGGUCUGCAUCUACUGGGUAACCUAA | 0.00707 ± 0.006 |
| CUUAUCCUCUGGGAUCUACUGGGUUACCUAA | 0.137 ± 0.023 |
| CUUAAGGUCUGGCAUCUACUGGGUUACCUAA | 0.211 ± 0.069 |

| Sequence | pre-steady-state target cleavage rate |
| --- | --- |
| CUUAACCUCUGCAUCUACUGGGUUUCCUAA | 0.14 ± 0.059 |
| CUUAAGGUCUGGAUCUACUGGGUUUACCUAA | 0.0618 ± 0.011 |
| CUUAUCCUCUGAGAUCUACUGGGUUACCUAA | 0.106 ± 0.02 |
| CUUAAGCUCUGGUUCUACUGGGUUACCUAA | 0.131 ± 0.027 |
| CUUAUCCUCUGCAUCUACUGCGUUACCUAA | 0.0198 ± 0.0066 |
| CUUAUCCUCUGGUCUACUGGGUUACCUAA | 0.983 ± 0.34 |
| CUUAAGCUCUGCAUCUACUGGGUUUCCUAA | 0.0656 ± 0.022 |
| CUUAUCCUCUGGAUCUACUGGGUGACCUAA | 0.0696 ± 0.014 |
| CUUAACCUCUGGUUCUACUGGGUUUCCUAA | 1.67 ± 0.98 |
| CUUAAGCUCUGGAUCUACUGGGUUCACCUAA | 0.0506 ± 0.017 |
| CUUAACCUCUGGAUCUACUGGGUUUCCUAA | 0.224 ± 0.062 |
| CUUAUCCUCUCGAUCUACUCGGUUACCUAA | 0.0053 ± 0.0015 |
| CUUAAGCUCUGCAUCUACUGGGUUACGUAA | 0.0499 ± 0.016 |
| CUUAACCUCUGGAACUACUGGGUUUCCUAA | 0.311 ± 0.14 |
| CUUAUCCUCUGGAUCUACUGGGUUCCUAA | 0.239 ± 0.11 |
| CUUAAGGAGACGAUCUACUGGGUUACCUAU [g2:g19:cont:t1U] | 0.00667 ± 0.0036 |
| CUUAAGCUCUGGAUCUAGUGGGUUACCUAA | 0.0282 ± 0.0073 |
| CUUAAGCUCUGGAGCUACUGGGUUACCUAA | 0.0783 ± 0.014 |
| CUUAUCCUCUGGAUGUACUGGGUUACGUAA | 0.0286 ± 0.0078 |
| CUUAAGGACUGGAUCUACUGGGUUACCUAA [g2:g22:cont:t1A] | 0.0428 ± 0.02 |
| CUUAAGGAGACCUAGUACUUGGUUACCUAA | < 0.0001 |
| CUUAACCUCUGGACUACUGGGUUACCUAA | 0.156 ± 0.037 |
| CUUAUCGUCAGGAUCUACUGGGUUACCUAA | 0.03 ± 0.012 |
